The values that follow come from PubChem BioAssay AID1159580 (chemical genetic matrix, 2015).

SMILES strings stand for the structures. In all, about 5,500 compounds went through this assay and about 2,000 (36%) were called active. About 18% were inconclusive and are not listed. Some of the results follow. A number with no mark means an inactive call. No stated cut-off is given here; in the data, active means normalized growth mostly below about 0.91 (no sharp cut-off); inconclusive means no clear call, values can overlap the other calls; inactive means mostly above about 0.92.

A short description of the assay: chemical genetic growth profiling, strain panel (AID 1159580).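 Further: tested at 20 µM; growth read once vehicle control cultures reached saturation at 30 °C; 1 = growth at the plate median or of vehicle wells; lower values mean less growth of the strain.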 The note with it: S. cerevisiae deletion strains, growth OD.
Setting [1] is: locus YAL013W, strain DEP1, active compounds read low.
[2] abbreviates: locus YDR150W, strain NUM1, active compounds read low.
Where [3] appears, read: locus YPL055C, strain LGE1, active compounds read low.
The mark [4] stands for this setting: locus YBR229C, strain ROT2, active compounds read low.
The mark [5] stands for this setting: locus YCL061C, strain MRC1, active compounds read low.
[6] abbreviates: locus YDL101C, strain DUN1, active compounds read low.
[7] abbreviates: locus YEL061C, strain CIN8, active compounds read low.
Setting [8] is: locus YGR078C, strain PAC10, active compounds read low.
[9] abbreviates: locus YHR030C, strain SLT2, active compounds read low.
The mark [10] stands for this setting: locus YHR087W, strain rtc3, active compounds read low.
[11] abbreviates: locus YJR043C, strain POL32, active compounds read low.
Setting [12] is: locus YJR075W, strain HOC1, active compounds read low.
The mark [13] stands for this setting: locus YLR039C, strain RIC1, active compounds read low.
Setting [14] is: locus YLR058C, strain SHM2 (second series), active compounds read low.
Setting [15] is: locus YLR085C, strain ARP6, active compounds read low.
The mark [16] stands for this setting: locus YLR262C, strain YPT6, active compounds read low.
[17] abbreviates: locus YML094W, strain GIM5, active compounds read low.
The mark [18] stands for this setting: locus YMR219W, strain ESC1, active compounds read low.
Setting [19] is: locus YMR263W, strain SAP30, active compounds read low.
The mark [20] stands for this setting: locus YNL153C, strain GIM3, active compounds read low.
[21] abbreviates: locus YNL298W, strain CLA4 (second series), active compounds read low.
Where [22] appears, read: locus YNL322C, strain KRE1, active compounds read low.
[23] abbreviates: locus YNR030W, strain Alg12, active compounds read low.
Setting [24] is: locus YOL006C, strain TOP1, active compounds read low.
Where [25] appears, read: locus YPL241C, strain CIN2, active compounds read low.
Where [26] appears, read: locus YPR135W, strain CTF4, active compounds read low.

Take `COC(=O)c1c(-c2cc(OC)c(OC)c(OC)c2)c2ccc(OCc3ccccn3)cc2c(=O)n1-c1ccc(N)cc1`: the normalized growth was 1.02 under setting [1]; 1.01 (locus YAL040C, strain CLN3, active compounds read low); 0.999 (locus YCL061C, strain MRC1 (second series), active compounds read low); 1.01 under setting [2]; 1.01 (locus YDR363W, strain ESC2, active compounds read low); 1.03 (locus YER002W, strain NOP16, active compounds read low). In addition, the normalized growth is 1.01 (locus YMR307W, strain GAS1, active compounds read low); 1.02 (locus YNL128W, strain TEP1, active compounds read low); 1.03 (locus YNL175C, strain NOP13, active compounds read low); 1.04 (locus YNL197C, strain WHI3, active compounds read low); 1.04 (locus YNL224C, strain SQS1, active compounds read low); 1.01 (locus YOR083W, strain WHI5 (second series), active compounds read low). Under setting [3], the normalized growth was 1.02.

With `CCC(=O)c1ccc(-c2ccccc2)cc1`, the normalized growth is 0.948 under setting [1]; 0.93 under setting [4]; 0.904 (active) under setting [5]; 0.918 under setting [6]; 0.963 (locus YDL134C, strain PPH21, active compounds read low); 0.899 under setting [2]. For the same compound, the normalized growth is 0.895 (active) under setting [7]; 0.935 under setting [8]; 0.978 (locus YGR229C, strain SMI1, active compounds read low); 0.502 (active) under setting [9]; 0.939 under setting [10]; 0.912 (active) under setting [11]. Moreover, the normalized growth was 0.912 under setting [12]; 0.765 (active) under setting [13]; 0.953 under setting [14]; 0.631 (active) under setting [15]; 0.727 (active) under setting [16]; 0.934 under setting [17]. The normalized growth under setting [18] was 0.957; the normalized growth under setting [19] was 0.905; the normalized growth under setting [20] is 0.924 (active); the normalized growth under setting [21] is 0.821 (active); the normalized growth under setting [22] is 0.968; the normalized growth under setting [23] was 0.936. The normalized growth by setting is: under setting [24], 0.568 (active); under setting [3], 0.831; under setting [25], 0.863; under setting [26], 0.58 (active).

With `O=C(CCCCCCCCC(=O)c1ccccc1)c1ccccc1`, the normalized growth was 0.996 under setting [1]; 1 under setting [4]; 1.01 under setting [5]; 1.01 under setting [6]; 0.918 under setting [2]; 1.01 under setting [7]. The normalized growth is, setting by setting: under setting [8], 1.02; under setting [9], 0.964; under setting [10], 1.05; (locus YJL187C, strain SWE1, active compounds read low) 1.02; under setting [11], 1.01; under setting [12], 0.987. Also, the normalized growth by setting is: under setting [13], 1.04; under setting [14], 0.998; under setting [15], 0.998; under setting [16], 1.04; under setting [17], 1.01; under setting [18], 0.999. For the same compound, the normalized growth by setting is: under setting [19], 1; under setting [20], 0.994; under setting [21], 1.05; under setting [22], 1; under setting [23], 1.01; under setting [24], 1.01. Also, the normalized growth under setting [3] is 0.981, the normalized growth under setting [25] was 1 and the normalized growth under setting [26] was 1.
